According to PubChem BioAssay AID602449 (Sanford-Burnham Center for Chemical Genomics, 2012):
Values joined by “and” are separate entries in the source; they are usually repeats but may differ in a detail not shown here. Equal entries are not always repeated. About 5,000 (1.4%) of roughly 360,000 compounds were called active.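 Rule for the calls: active = inhibition of 50% or more, scaled per plate between neutral and stimulator controls; inactive = the rest.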 What follows is part of a selection rich in actives, with near analogues and random picks from the rest. Some structures have more than one record in an assay (separate samples or runs), and their calls can disagree.

assay: mitochondrial permeability transition pore inhibitors, primary screen, biochemical, isolated mouse mitochondria, absorbance (AID 602449); settings: Ca2+ swelling absorbance, 30 min, at 10 µM, stronger effect = higher value;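 note: 0% = DMSO wells given calcium and 100% = 1 mM EGTA wells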

inhibition, inactive:
CCOC(=O)C1CSC(CC(=O)Nc2ccc(OCC)cc2)C(=O)N1 (configuration not stated) 3.6%, CC(=O)N1CCC(N(C(=O)Nc2ccc(Cl)cc2)C(C)C)CC1 2.8%, CCc1nc2c(OCc3ccc(F)c(F)c3)cccn2c1N(C)C(=O)c1ccco1 -2.8%, O=C1c2ccccc2[C@@H]2C[C@@H](O)[C@H](Nc3ccccc3Cl)CCN12 -0.5%, O=C(c1ccc2c(c1)OCCO2)C1CCN(S(=O)(=O)c2cccc(F)c2)CC1 -4.7%, COc1ccc(NC(=S)Nc2ccc(S(N)(=O)=O)cc2)c(C)c1 -2.1%, Cc1ccc(-c2c[n+](=O)c3c(n2[O-])CCC3)cc1 0.3%, CCC/C(C)=N\Nc1nc2c(c(=O)n(C)c(=O)n2C)n1C 4.6%, Cc1cc(C(=O)NC2CC(C)(C)Cc3c2cnn3-c2ccccc2)n[nH]1 (configuration not stated) -0.7%, O=C(OC1CCOC1=O)c1cccc(S(=O)(=O)Nc2ccc(F)cc2)c1 (configuration not stated) 2.8%, Cc1ccc(S(=O)(=O)N(Cc2ccccc2)c2ccccn2)cc1[N+](=O)[O-] 0.2%, NC(N)=N/N=C/c1ccc(OCc2ccc(Cl)cc2Cl)cc1 6%, O=C(N/N=C\c1cc(Br)c(Br)o1)C1COc2ccccc2O1 (configuration not stated) 3.3%, O=C(COc1ccc(Cl)cc1)Nc1ccc2c(c1)OCO2 -0.4%, Cc1ccc(C(=O)NCC(=O)NCc2cc(=O)n(C)c(=O)n2C)cc1 -1.3%, COC(=O)c1c(C)[nH]c(C(=O)NCCc2ccc(S(N)(=O)=O)cc2)c1C 0.1%, Cc1ccc(C(=O)Nc2nnc(C3=COCCO3)o2)cc1C -0.8%, Cc1ccc2c(c1)C(c1ccccc1)N(C(=O)c1ccc(S(=O)(=O)N3CCOCC3)cc1)CC(=O)N2 (configuration not stated) -0.3%, COc1ccccc1C(=O)NC(=S)Nc1ccc(N2CCOCC2)cc1 -1.6%, COc1ccccc1OCCNc1cc(N2CCOCC2)ccc1[N+](=O)[O-] 2.8%, NNC(=O)COc1ccc(C2SCCS2)cc1 -1%, COc1ccc(/C=C/c2nnc(NC(=O)C(C)C)s2)cc1 2.7%, O=C(Cc1ccccc1)Nc1c(C(=O)N2CCCCCC2)cnn1-c1ccccc1 -1.2%, Cc1cccnc1NC(=O)Cn1c(=O)oc2ccccc21 -0.1%, COc1ccc(N2CCN(CCCNC(=O)C3CCN(S(=O)(=O)N4CCOCC4)CC3)CC2)cc1 -2.8%, COc1ccc(S(=O)(=O)NNC(=O)Nc2ccc(C)cc2)c(OC)c1 -0.8%, c1ccc2cc3c(NCCN4CCOCC4)ccnc3cc2c1 1.4%, Cc1nc2scc(-c3cccs3)c2c(=O)n1N -3.1%, COc1ccc(CCNS(=O)(=O)c2cn(C)nc2C)cc1 -0.3%, O=C(c1cc(-c2ccc(O)cc2)on1)N1CCOCC1 -1.3%, NNc1nc2c(Cl)cccc2s1 -0.9%, COc1ccccc1CNC(=O)CCn1c(=O)sc2ccccc21 0.2%, CN(c1ccccc1)S(=O)(=O)c1ccc(Cl)c(C(=O)OCC(N)=O)c1 1.9%, Cc1ccc(C2CCN(C(=S)Nc3cccc(Cl)c3)C2)cc1 (configuration not stated) 14.6%, O=C(Cc1ccccc1)N1CCN(S(=O)(=O)c2ccc([N+](=O)[O-])cc2)CC1 -3.8%, CCN(CC(=O)NCCCN1CCOCC1)S(=O)(=O)c1cc(Cl)ccc1Cl -1.1%, COc1ccccc1C1C(C#N)=C(N)Oc2c1c(-c1ccccc1)nn2-c1ccccc1 (configuration not stated) 43.7%, Cc1cc(C)c(NC(=O)c2oc3ccccc3c2COc2ccccc2)c(C)c1 1.5%, CC(C)CCOc1ccc(C(=O)C[N+]2(C)CCOCC2)cc1 -1.9%, O=C(O)Cc1ccc(NC(=O)Nc2cccc3ccccc23)cc1 0.9%, CCCCCc1c(-c2ccc(OC)c(OC)c2)ncn1CCc1ccccc1OC 5.6%, CC(=O)OC1CCC2C3CCC4=C(CC(F)C(=O)C4)C3CCC12C (configuration not stated) 1.6%, CC(=O)c1c(C)[nH]c(C(=O)Nc2cc(S(=O)(=O)N(C)C)ccc2C)c1C -1.8%, CC1(C)C2CCC1(CS(=O)(=O)NCCc1c[nH]c3ccccc13)C(=O)C2 (configuration not stated) 0.4%, Cc1sc(NC(=O)C2=COCCO2)c(C#N)c1C -0.9%, COc1ccc(-c2nc3cnccn3c2NC2CCCCC2)cc1-c1cccc(Cl)c1 2% and -0.2%, C[C@H](CO)N1C[C@H](C)[C@@H](CN(C)C(=O)NC2CCCCC2)Oc2ccc(NC(=O)c3ccncc3)cc2C1=O -0.8%, O=C(Nc1ccc2c(c1)OCCO2)C1CCCC1 -1.6%, C/C(=N/NC(=O)c1cc(Cl)ccc1O)C12CC3CC(CC(C3)C1)C2 9.3%, COc1ccc(S(=O)(=O)N2CCC(C(=O)NCCC(=O)Nc3ccccc3OC)CC2)cc1 1%, C=CCn1c(N)cc(=O)nc1SCC(=O)Nc1cccc2ccccc12 0.1%, O=C(CCCC(=O)N1CCN(c2cccc(Cl)c2)CC1)c1ccccc1 -0.6%, CS(=O)(=O)c1ccccc1C(=O)Nc1ccc2sccc2c1 -0.4%, Cc1nn(-c2ccccc2)c2c1c(C)c(CCC(=O)NCC1CCCO1)c(=O)n2C (configuration not stated) 1.8%, CCOC(=O)C1CCN(C(=O)Cc2c(C(=O)O)[nH]c3ccccc23)CC1 0.3%, CCN=c1sc(C(=O)Nc2ccccc2)c(C)n1CC 4.6%, CN(C)C(=O)N=NC(=O)N(C)C 4.3%, CN(CC(=O)Nc1ccc(S(=O)(=O)N2CCCC2)cc1)Cc1ccc(Cl)c(Cl)c1 3.3%, CCOC(=O)c1c(NC(=O)Cn2nc(C(F)(F)F)cc2C)sc2c1CCC2 4%, COc1ccc(N(Cc2ccc(N(C)C)cc2)C(=O)c2ccc(S(C)(=O)=O)cc2)cc1 0.5%, CCN(CC)CCOC(=O)c1ccc(NC(=O)CNC(=O)c2ccccc2)cc1 -3.4%, COc1ccc(NC(=O)c2sc(=O)n(Cc3ccc(S(=O)(=O)N(C)C)cc3)c2C)cc1 -1.7%, CC(C)C(=O)N1c2ccccc2NC2=C(C(=O)CCC2)C1c1ccc(N(C)C)cc1 (configuration not stated) 0.8%, CCOC(=O)C1C(=O)OC2(CCCC2)C1C(=O)OCC (configuration not stated) -1.2%, C=CCOc1ccccc1CNn1c(C)n[nH]c1=S -0.7%, CCN(CC)C(=O)Oc1ccc(OC(=O)N(CC)CC)cc1 -0.8%, O=C1CCN(Cc2ccc([N+](=O)[O-])cc2)CCN1[C@H](CO)Cc1ccccc1 -0.2%, COCCNc1nc(Nc2ccccc2Cl)c2sc(-c3ccccc3)cc2n1 2.1%, COc1ccc(S(=O)(=O)N[C@@H]2C=C[C@@H](CC(=O)N3CCc4ccccc4C3)O[C@@H]2CO)cc1 0.4%, CC(=O)Nc1cccc(-c2nc3ccccc3s2)c1C -0.5%, COc1ccc(-c2n[nH]c3c2CN(C(=O)c2ccc(F)cc2)CC3)cc1 1.2%, CCn1nnc(NC(=O)c2c(OC)cccc2OC)n1 -1%, COc1ccc(CCC(C)N2CCc3ccccc3C2)cc1 (configuration not stated) -0.5%, COc1cc(Cl)c(C)cc1NC(=O)CSc1nnc(CN2CCCC2)o1 -2%, Nc1ncc(CN2CCCC(C(=O)Nc3ccc(-c4ccco4)cc3)C2)cn1 (configuration not stated) -0.6%, CC(=O)Nc1ccc(NC(=O)COc2ccccc2C(=O)Nc2cccc(Cl)c2Cl)cc1 6.8%, S=C(NCc1ccco1)Nc1ccc2c(c1)OCCO2 -2.6%, CCCc1nn(C)c2c(=O)[nH]c(-c3cc(S(N)(=O)=O)ccc3OCC)nc12 -0.3%

inhibition, 14.7% (inactive) and 55.4% (active):
COc1ccc(-c2nc3cc(C)ccn3c2NC2CCCCC2)cc1SC1CCCCC1

inhibition, active:
CN(Cc1cccnc1)C(=O)c1cc(COc2ccc3ncccc3c2)on1 98.2%, Cc1ccc(NC(=O)Nc2nnc(-c3ccncc3)s2)cc1 77.2%, O=C(C/C(=N\NC(=O)c1ccccc1Br)C(F)(F)F)c1cccs1 59.2%, O=C(NCCNc1ccc([N+](=O)[O-])cc1)c1cccc2c(Br)cccc12 77.6%, O=C(NCCCN1CCN(c2ccc(F)cc2)CC1)Nc1ccc([N+](=O)[O-])cc1 90.9%, O=c1c(-c2ccc3c(c2)OCCO3)c(C(F)(F)F)oc2cc(O)cc(O)c12 89.4%, CN1CCC[C@@H]1CCO[C@](C)(c1ccccc1)c1ccc(Cl)cc1 78%, O=C(/C=C/c1ccc(F)cc1)Nc1cccc(S(=O)(=O)Nc2cccc(C(F)(F)F)c2)c1 92.8%, S=C(NCCc1ccccc1)NCc1ccccc1Cl 69.8%, Cc1cccc(COc2ccccc2/C=N/Nc2ccc([N+](=O)[O-])cc2)c1 69.1%, CC(NC(=S)Nc1ccc(OC(F)F)cc1)c1ccc(F)cc1 (configuration not stated) 102%, Cc1ccc(NC(=S)NC(NC(=O)Cc2cccc3ccccc23)C(Cl)(Cl)Cl)cc1 (configuration not stated) 55.5%, CCNS(=O)(=O)c1ccc(NC(=O)Nc2cccc(C(F)(F)F)c2)cc1 93.6%, C/C(=N\NC(=O)c1ccc(C)cc1)C1C(=O)c2ccccc2C1=O 57.8%, Cc1ccc(S(=O)(=O)N(CC(=O)Nc2cccc([N+](=O)[O-])c2)Cc2ccc(Cl)cc2)cc1 80.3%, CCCCN(CCCC)CCC(O)c1cc2c(Cl)cc(Cl)cc2c2cc(C(F)(F)F)ccc12 (configuration not stated) 112%, COc1cccc(CNc2nc(NCc3ccccc3OC)nc3ccsc23)c1 94.6%, CCCc1nc2c(c(=O)c3ccccc3n2C)c(=O)n1C1CCCCCC1 77.9%
